5 compounds from PubChem BioAssay can be followed below.

Test [1] in a line: compounds binding Alexa647 anti-His antibody – biochemical, small-molecule microarray, 635 nm fluorescence, artefact control for SMM control protein annotation, primary screen (AID 1128).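 Also: score merges feature fluorescence with signal-to-noise for each printed compound spot.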 As to conditions: higher = more signal.
The subject of test [2] is Human papillomavirus type 1a E7 protein (residues 1-88). Briefly: HPV1a E7 small-molecule binders, primary screen, biochemical, small-molecule microarray, residues 1-88, 635 nm (AID 1129). As to conditions: small-molecule microarray binding, fluorescence 635 nm; higher = more signal.
Test [3] addresses Focal adhesion kinase 1 (Homo sapiens) (UniProt Q05397). Briefly: PTK2 protein binding on printed compound slides – biochemical, small-molecule microarray, 635/667 nm fluorescence, BSA, DTT, primary screen (AID 1130).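 Also: composite of spot emission at 667 nm and signal to noise over triplicate slides.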 As to conditions: 635 nm fluorescence, higher = more signal.
The subject of test [4] is Fibrinogen (Alexa647-labelled). Briefly: Alexa647-fibrinogen binding to printed small molecules – biochemical, small-molecule microarray, 635/667 nm fluorescence, artefact control for SMM control-protein annotation, profiling panel (AID 1131).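 Also: z-score merges 667 nm fluorescence with per-spot signal-to-noise over triplicate slides.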 The following applies: fibrinogen-A647 binding fluorescence, higher = more signal.
The target in test [5] is Follistatin (Homo sapiens) (UniProt P19883). Briefly: FST protein binding to printed compounds – biochemical, small-molecule microarray, 635/667 nm fluorescence, primary screen (AID 1132). The following applies: 635 nm fluorescence, higher = more signal.
Sequence of Follistatin (Homo sapiens) (P19883 whole entry, looked up): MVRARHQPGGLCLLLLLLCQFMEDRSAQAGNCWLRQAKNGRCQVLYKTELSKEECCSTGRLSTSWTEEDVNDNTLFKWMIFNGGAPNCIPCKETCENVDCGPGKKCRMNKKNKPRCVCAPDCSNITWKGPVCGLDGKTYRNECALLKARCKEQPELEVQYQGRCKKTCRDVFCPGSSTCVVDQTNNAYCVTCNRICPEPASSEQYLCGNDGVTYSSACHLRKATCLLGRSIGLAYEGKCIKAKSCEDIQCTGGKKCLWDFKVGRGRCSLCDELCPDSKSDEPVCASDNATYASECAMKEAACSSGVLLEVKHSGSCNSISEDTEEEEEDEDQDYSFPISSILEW
Test [6] has as its target Fibroblast growth factor 2 (Homo sapiens) (UniProt P09038). Briefly: basic fibroblast growth factor binding to printed compounds – biochemical, small-molecule microarray, 635/667 nm fluorescence, primary screen (AID 1133). As to conditions: FGF2, fluorescence 635/667, higher = more signal.
Test [7] can be described thus: JC-1 mitochondrial potential readout, lung cancer cells – cell-based, A549, JC-1 fluorescence, basal, 24 h, 100 nL, profiling panel (AID 1138).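 Also: A549 lung adenocarcinoma cells under basal conditions with no added stimulus; test concentration not given here.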 The following applies: higher = more signal.
The next test has as its system Lefty1. The test is described as follows: Lefty1 protein binding to printed compounds – biochemical, small-molecule microarray, 635/667 nm fluorescence, primary screen (AID 1139). As to conditions: fluorescence 635/667, higher = more signal.
Test [8] deals with wheat germ agglutinin (Triticum aestivum), Alexa647-labelled. The test is described as follows: Alexa647-WGA lectin binding to printed small molecules – biochemical, small-molecule microarray, 635/667 nm fluorescence, artefact control for SMM control-protein annotation, profiling panel (AID 1140).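 Also: score merges 667 nm feature emission with signal to noise over triplicate slides.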 The following applies: WGA-A647 binding, 635 nm fluorescence, higher = more signal.

The target of test [9] is Luciferin 4-monooxygenase (Photinus pyralis) (UniProt P08659). Briefly: inhibition of purified Photinus pyralis luciferase – biochemical, luminescence, purified enzyme, 2006 set, primary screen (AID 1141).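 Also: cell-free assay with purified firefly luciferase at 100 ng per well in PBS; test concentration not given here.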 As to conditions: purified firefly luciferase, SteadyGlo luminescence, 30 min; higher = more signal, called active from +8 up or from −8 down.
Sequence of Luciferin 4-monooxygenase (Photinus pyralis) (P08659 whole entry, looked up): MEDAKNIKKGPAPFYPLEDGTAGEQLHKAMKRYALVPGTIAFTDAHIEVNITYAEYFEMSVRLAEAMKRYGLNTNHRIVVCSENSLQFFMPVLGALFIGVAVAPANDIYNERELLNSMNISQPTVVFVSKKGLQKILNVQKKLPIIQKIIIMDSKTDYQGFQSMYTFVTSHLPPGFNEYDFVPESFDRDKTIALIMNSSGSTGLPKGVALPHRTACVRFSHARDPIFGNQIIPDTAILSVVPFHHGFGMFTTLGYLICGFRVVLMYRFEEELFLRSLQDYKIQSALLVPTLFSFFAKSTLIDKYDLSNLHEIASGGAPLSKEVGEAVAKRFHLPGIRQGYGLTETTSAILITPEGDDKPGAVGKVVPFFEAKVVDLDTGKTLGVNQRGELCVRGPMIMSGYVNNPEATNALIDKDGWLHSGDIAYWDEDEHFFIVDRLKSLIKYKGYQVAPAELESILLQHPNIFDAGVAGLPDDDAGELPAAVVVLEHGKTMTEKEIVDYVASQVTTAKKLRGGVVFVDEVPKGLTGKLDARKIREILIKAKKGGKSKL
Test [10] relates to Wnt5a (protein binding on small-molecule microarray). Briefly: small molecules binding Wnt5a protein – biophysical, small-molecule microarray, 635/667 nm fluorescence, primary screen (AID 1142).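 Also: fluorescence read at 667 nm with signal to noise per printed feature.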 As to conditions: 635 nm fluorescence, higher = more signal.
Test [11] is described as follows: ATP-based viability of Huh7 replicon cells – cell-based, CellTiter-Glo luminescence, basal, 48 h, cytotoxicity control for HCV replication inhibitor project, primary screen (AID 1143).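 Also: Huh7 hepatoma cells carrying a hepatitis C replication reporter with no stimulus; test concentration not given here.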 As to conditions: higher = more signal, called active from +8 up or from −8 down. A general note: Replicon systems follow genome replication, usually without infectious particles.
A short description of test [12]: Pseudomonas biofilm growth suppression – PAO1 strain, BacTiter-Glo luminescence, LB-PBS, primary screen (AID 1144). The following applies: P. aeruginosa PAO1 biofilm, 12 h, higher = more signal.
Test [13] is described as follows: basal CRE-LacZ reporter activity in PC12 – cell-based, unstimulated, primary screen (AID 1145). As to conditions: no forskolin, luminescence, 4.5 h, higher = more signal, called active from +8 up or from −8 down.
A short description of test [14]: forskolin-driven CRE-LacZ activity in PC12 – cell-based, CRE-LacZ reporter, forskolin-stimulated, primary screen (AID 1146).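 Also: PC12 cells with 6xCRE LacZ reporter stimulated by forskolin 10 µM; beta-galactosidase reporter signal reflecting CREB driven transcription.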 As to conditions: luminescence, 4.5 h, higher = more signal, called active from +8 up or from −8 down.
The target of test [15] is Streptavidin (Streptomyces avidinii) (UniProt P22629). The test is described as follows: compounds binding control protein streptavidin – biophysical, small-molecule microarray, 635/667 nm fluorescence, artefact control for SMM compound annotation, primary screen (AID 1147).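 Also: signal reflects streptavidin binding to arrayed compounds as a control protein.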 The following applies: higher = more signal.
Sequence of Streptavidin (Streptomyces avidinii) (P22629 whole entry, looked up): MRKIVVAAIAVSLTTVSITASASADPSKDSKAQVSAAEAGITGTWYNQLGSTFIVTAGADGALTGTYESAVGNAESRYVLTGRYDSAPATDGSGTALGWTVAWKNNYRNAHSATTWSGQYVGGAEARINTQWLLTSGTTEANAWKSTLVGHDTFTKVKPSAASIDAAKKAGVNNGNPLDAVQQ
Test [16] in a line: probe aInhba binding on compound microarray – biochemical, small-molecule microarray, 635/667 nm fluorescence, primary screen (AID 1148).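 Also: score merges 667nm spot fluorescence with signal-to-noise for antibody binding to printed compounds.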 As to conditions: higher = more signal.
The target of test [17] is Torsin-1A (Homo sapiens) (UniProt O14656). The test is described as follows: TOR1A wild-type binding on microarray – cell lysate, small-molecule microarray, lysate, 635/667 nm, primary screen (AID 1149). As to conditions: COS7 hTOR1A-WT lysate, 635 nm fluorescence, higher = more signal.
Sequence of Torsin-1A (Homo sapiens) (O14656 whole entry, looked up): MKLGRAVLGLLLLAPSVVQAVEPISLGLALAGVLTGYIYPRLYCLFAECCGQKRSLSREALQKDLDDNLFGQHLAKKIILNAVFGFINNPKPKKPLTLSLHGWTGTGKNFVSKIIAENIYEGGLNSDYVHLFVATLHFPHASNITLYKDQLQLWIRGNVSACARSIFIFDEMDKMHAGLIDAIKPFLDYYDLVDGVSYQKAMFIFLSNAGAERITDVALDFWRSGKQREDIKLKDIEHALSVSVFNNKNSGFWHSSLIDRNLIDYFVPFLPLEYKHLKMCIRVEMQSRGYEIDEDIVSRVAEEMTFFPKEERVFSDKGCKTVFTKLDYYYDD
The target is the same in test [18]. The test is described as follows: torsin A mutant lysate binding on microarrays – cell lysate, small-molecule microarray, COS7 lysate, 635/667 nm fluorescence, primary screen (AID 1150).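 Also: score pools 667 nm emission and signal to noise measuring lysate protein binding.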 As to conditions: COS7 hTOR1A mutant lysate, 635 nm fluorescence, higher = more signal.
Test [19] deals with Sonic hedgehog protein (Shh). The test is described as follows: Sonic hedgehog microarray binding compounds – biochemical, small-molecule microarray, 635/667 nm fluorescence, primary screen (AID 1151).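 Also: Shh protein binding to compounds spotted on small-molecule microarray slides; score combines spot fluorescence intensity with signal-to-noise across triplicate slides.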 As to conditions: 635 nm fluorescence, higher = more signal.

The source made the active and inactive calls. Unless noted, no rule for the calls is given here.

Sequence of Fibroblast growth factor 2 (Homo sapiens) (P09038 whole entry, looked up): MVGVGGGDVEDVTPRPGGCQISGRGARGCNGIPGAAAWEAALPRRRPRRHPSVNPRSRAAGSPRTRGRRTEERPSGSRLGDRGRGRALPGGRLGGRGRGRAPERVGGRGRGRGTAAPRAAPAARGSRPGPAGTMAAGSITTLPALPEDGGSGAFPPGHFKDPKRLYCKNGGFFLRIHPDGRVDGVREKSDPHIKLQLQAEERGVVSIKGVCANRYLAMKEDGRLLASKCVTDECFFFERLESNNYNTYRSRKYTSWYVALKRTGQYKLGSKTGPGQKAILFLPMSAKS
Sequence of Focal adhesion kinase 1 (Homo sapiens) (Q05397 whole entry, looked up): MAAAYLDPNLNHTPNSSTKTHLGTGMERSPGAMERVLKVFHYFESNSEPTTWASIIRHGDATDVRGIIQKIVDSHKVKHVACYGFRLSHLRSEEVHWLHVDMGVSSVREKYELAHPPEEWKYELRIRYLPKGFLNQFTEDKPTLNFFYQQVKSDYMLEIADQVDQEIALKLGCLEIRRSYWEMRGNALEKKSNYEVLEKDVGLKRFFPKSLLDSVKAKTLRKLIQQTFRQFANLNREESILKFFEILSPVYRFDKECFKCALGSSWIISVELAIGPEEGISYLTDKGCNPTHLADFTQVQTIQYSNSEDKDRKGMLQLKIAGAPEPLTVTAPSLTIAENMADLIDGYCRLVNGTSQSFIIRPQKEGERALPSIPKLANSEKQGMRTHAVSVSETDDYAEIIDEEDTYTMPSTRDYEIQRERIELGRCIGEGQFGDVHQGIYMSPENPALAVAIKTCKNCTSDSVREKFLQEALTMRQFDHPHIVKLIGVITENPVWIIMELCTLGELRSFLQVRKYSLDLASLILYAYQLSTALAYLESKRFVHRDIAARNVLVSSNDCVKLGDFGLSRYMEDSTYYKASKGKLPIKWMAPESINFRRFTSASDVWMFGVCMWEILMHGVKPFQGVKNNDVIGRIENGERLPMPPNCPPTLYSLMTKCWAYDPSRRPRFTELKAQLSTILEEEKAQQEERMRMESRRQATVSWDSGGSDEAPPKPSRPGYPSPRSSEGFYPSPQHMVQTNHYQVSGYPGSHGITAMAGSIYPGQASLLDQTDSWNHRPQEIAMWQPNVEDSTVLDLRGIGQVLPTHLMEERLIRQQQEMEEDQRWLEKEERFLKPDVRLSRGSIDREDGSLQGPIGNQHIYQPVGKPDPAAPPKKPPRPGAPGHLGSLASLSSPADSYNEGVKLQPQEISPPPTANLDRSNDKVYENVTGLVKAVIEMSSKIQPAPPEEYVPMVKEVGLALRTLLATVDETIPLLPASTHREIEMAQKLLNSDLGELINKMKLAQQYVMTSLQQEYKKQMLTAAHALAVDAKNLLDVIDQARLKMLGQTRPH

Consider `CC(C)(C)OC(=O)CC[C@]12N=C(c3ccc(OCCCO)cc3)O[C@H]1c1ccccc1N(Cc1ccccc1)C2=O`, for which the composite z-score was determined as 1.6 in [1]; 1.13 in test [2]; 0.56 in test [3]; 0.758 in [4]; 1.35 in test [5]; 1.4 in [6]. Further, the composite z-score in the test with Lefty1 was 0.457; in test [8], 0.477; in [10], 0.154; in [15] it was -0.12; in [16] it was 0.225; with Torsin-1A (Homo sapiens) [17], 0.553. Also, the figures for the composite z-score (with Torsin-1A (Homo sapiens) [18]; in test [19]) were 1.63 and 1.12, respectively. Also, the z-score in test [7] is 3.04; in [9], -2.2 (inactive); in test [11], -3.76 (inactive); in [12], 1.18 (inactive); in test [13] it was 0.951 (inactive); in test [14] it was -0.746 (inactive).

Take `C=CCNC(=O)[C@@H]1[C@H]2C(=O)O[C@H](c3ccccc3)[C@H](c3ccccc3)N2[C@H](c2ccc(O)cc2)[C@@]12C(=O)Nc1ccc(C#CCC(C(=O)OC)C(=O)OC)cc12`: the composite z-score was -0.414 in [1]; 1.2 in test [2]; 0.267 in test [3]; 0.0847 in test [4]; 1.24 in test [5]; 0.464 in [6]. In addition, the composite z-score with Lefty1 was 0.147; in test [8], 0.0307; in test [10], 0.0513; in test [15], 0.138; in [16], -0.018; with Torsin-1A (Homo sapiens) [17] it was 0.131. The values for the composite z-score (with Torsin-1A (Homo sapiens) [18]; in test [19]) were 1.76 and 0.8, respectively. In addition, the z-score in test [7] is -1.22; in [9], -0.108 (inactive); in [11], -5.09 (inactive); in test [12], -1.02 (inactive); in [13], -0.608 (inactive); in test [14] it was -0.746 (inactive).

`O=C1[C@@H]2[C@@H](CC(COc3ccccc3)=C3[C@@H](CCc4ccccc4)OB(O)C[C@@H]32)C(=O)N1Cc1ccccc1`: the composite z-score in test [1] is -0.147; in test [2], 0.871; in test [3] it was 0.034; in test [4], 0.0907; in test [5], 0.445; in test [6], 0.161. Also, the composite z-score in the test with Lefty1 is 0.212; in [8], 0.344; in test [10], -0.0294; in test [15], 0.376; in test [16], -0.0161; with Torsin-1A (Homo sapiens) [17] it was 0.0258. Also, the results for the composite z-score (with Torsin-1A (Homo sapiens) [18]; in test [19]) were 0.256 and 0.919, respectively. In addition, the z-score was 1.83 in test [7]; -1.06 (inactive) in test [9]; -1.91 (inactive) in [11]; 0.132 (inactive) in test [12]; 1.94 (inactive) in [13]; -1.12 (inactive) in [14].

For the compound `COc1ccc([Si](C)(C)[C@@H]2[C@@H](CC(=O)N3Cc4ccccc4C[C@H]3CO)O[C@]3(C(=O)N(c4ccccc4)c4ccccc43)[C@H]2C)cc1`, the composite z-score in test [1] worked out at 2.39; in [2], 0.957; in test [3], 0.983; in test [4], 0.813; in test [5] it was 1.36; in [6] it was 1.46. Also, the composite z-score is 1.04 in the test with Lefty1; 1.53 in [8]; 0.6 in test [10]; 0.627 in [15]; 0.128 in test [16]; 1.56 with Torsin-1A (Homo sapiens) [17]. The composite z-score is 0.871 with Torsin-1A (Homo sapiens) [18] and 1.47 in [19]. The z-score in [7] was 0.277; in [9], 0.348 (inactive); in [11], -4.81 (inactive); in test [12], -0.751 (inactive); in test [13], 2.36 (inactive); in test [14], 0.931 (inactive).

Regarding `COc1ccc([Si](C)(C)[C@H]2[C@H](CCO)O[C@@]3(C(=O)N(Cc4ccccc4)c4ccc(N5C(=O)c6ccccc6Oc6ccccc65)cc43)[C@@H]2C)cc1`, the composite z-score is 0.814 in test [1]; 0.885 in test [2]; -0.21 in [3]; -0.0167 in test [4]; -0.4 in test [5]; 1.02 in test [6]. Moreover, the composite z-score was -0.204 in the test on Lefty1; 1.23 in test [8]; 0.147 in [10]; -0.069 in test [15]; -0.128 in test [16]; -0.218 with Torsin-1A (Homo sapiens) [17]. For the same compound, the values for the composite z-score (with Torsin-1A (Homo sapiens) [18]; in [19]) were 0.102 and 0.534, respectively. Also, the z-score in test [7] is 0.616; in [9] it was 0.666 (inactive); in test [11], -6.59 (inactive); in [12], -0.0823 (inactive); in [13], 0.324 (inactive); in test [14] it was -0.328 (inactive).
